# Measured values: PubChem BioAssay (NCATS)
# Where “and” joins values, the source holds several entries; their conditions need not be identical. Equal entries are not always repeated. Inconclusive results are not listed. Entries that show only a call come without a potency. The source holds several records for some structures; these can differ, active in one and inactive in another. Calls of active or inactive are those of the source. Unless noted, calls come from the whole dose curve; as a rule, active = well fitted curve in the direction sought with a large enough effect; inconclusive = small, poorly fitted or top-dose-only effect, or another doubt; inactive = no such curve, though single readings can be large; an effect the other way counts as inactive or inconclusive.
# Tests used:
# [1] = Primary qHTS for small molecule stabilizers of the endoplasmic reticulum resident proteome: Secreted ER Calcium Modulated Protein (SERCaMP) assay (AID 1508630); details: SH-SY5Y GLuc-SERCaMP (Gaussia luciferase released on ER calcium loss) secretion, thapsigargin, luminescence; series mostly up to 38.4 µM; note: potency is the fitted concentration of half-maximal effect
# Outline: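 GLuc-SERCaMP-expressing SH-SY5Y cells, pretreated 16 h with compound, are challenged with thapsigargin to empty ER calcium stores; after 4 h, coelenterazine is added directly to the medium and luminescence is imaged.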
# [2] = A High-Content qHTS Against Drug Library for the Identification of Small Molecules that Inhibit DYT1 Early Onset Primary Dystonia-Associated Cell Pathology (AID 1645839; calls by dose curve); details: HEK293 Flp-In EGFP-delE TorsinA, punctate imaging, 48 h; series mostly up to 46.1 µM
# Outline: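 Flp-In T-REx 293 cells with tetracycline-inducible EGFP-delE hTOR1A (WT EGFP-hTOR1A as reference), 800 cells/well; compound added with tetracycline, 48 h at 37 C. Fixed, permeabilized cells imaged; %pathology (punctate TorsinA) primary, cell count counterscreen.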
# [3] = biological target: Cytochrome P450 3A4 (Homo sapiens) (UniProt P08684); test: Cytochrome P450 family 3 subfamily A member 4 (CYP3A4) small molecule antagonists: luciferase qHTS assay (AID 1645841; active = well fitted curve in the direction sought with a large enough effect in the repeat runs; an effect the other way counts as inactive or inconclusive; note: nearly all actives have a fitted effect of over 45% in size); details: P450-Glo CYP3A4 enzyme assay, luciferin luminescence; series mostly up to 57.4 µM
# Sequence of Cytochrome P450 3A4 (Homo sapiens) (P08684 whole entry, looked up): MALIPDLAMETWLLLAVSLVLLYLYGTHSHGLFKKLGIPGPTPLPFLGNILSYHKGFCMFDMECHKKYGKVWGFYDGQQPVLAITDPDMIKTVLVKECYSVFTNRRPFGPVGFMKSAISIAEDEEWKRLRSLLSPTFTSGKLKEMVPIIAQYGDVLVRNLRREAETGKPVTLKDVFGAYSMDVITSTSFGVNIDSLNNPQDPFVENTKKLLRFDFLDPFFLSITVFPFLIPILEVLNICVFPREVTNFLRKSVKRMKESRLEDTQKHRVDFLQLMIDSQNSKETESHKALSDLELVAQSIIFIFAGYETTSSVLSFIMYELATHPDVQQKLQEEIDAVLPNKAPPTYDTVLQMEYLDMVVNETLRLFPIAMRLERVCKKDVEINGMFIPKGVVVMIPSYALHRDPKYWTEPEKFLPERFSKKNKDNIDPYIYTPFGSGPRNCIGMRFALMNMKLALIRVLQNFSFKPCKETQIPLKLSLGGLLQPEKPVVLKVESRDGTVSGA
# Outline: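 P450-Glo CYP3A4 enzyme with proluciferin substrate preincubated 10 min with compound at room temperature, then NADPH regeneration 1 h. Luciferin detection reagent added for 20 min; luminescence recorded. Ketoconazole positive control.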
# [4] = Primary qHTS for inhibitors of nuclear receptor binding SET domain protein 2 (NSD2) in an isogenic RCH-ACV NSD2 p.E1099K mutant (9B) (AID 1645876); details: RCH-ACV NSD2 E1099K (9B) viability, CellTiter-Glo, 72 h; series mostly up to 44.9 µM; note: nearly all actives have a fitted effect of over 70% in size; note: potency is the fitted concentration of half-maximal effect
# [5] = Primary qHTS for inhibitors of nuclear receptor binding SET domain protein 2 (NSD2) in an RCH-ACV wild type WT cells (2C) (AID 1645877); details: RCH-ACV (leukaemia line) NSD2 WT (2C) viability, CellTiter-Glo, 72 h; series mostly up to 44.9 µM; note: nearly all actives have a fitted effect of over 70% in size; note: potency is the fitted concentration of half-maximal effect
# [6] = biological target: Cytochrome P450 2D6 (Homo sapiens) (UniProt P10635); test: Cytochrome P450 family 2 subfamily D member 6 (CYP2D6) small molecule antagonists: luciferase biochemical (cell-free) qHTS assay (AID 1645840; active = well fitted curve in the direction sought with a large enough effect in the repeat runs; an effect the other way counts as inactive or inconclusive; note: nearly all actives have a fitted effect of over 55% in size; note: potency is the fitted concentration of half-maximal effect); details: P450-Glo CYP2D6 enzyme, luciferin luminescence, 1 h; series mostly up to 57.4 µM
# Sequence of Cytochrome P450 2D6 (Homo sapiens) (P10635 whole entry, looked up): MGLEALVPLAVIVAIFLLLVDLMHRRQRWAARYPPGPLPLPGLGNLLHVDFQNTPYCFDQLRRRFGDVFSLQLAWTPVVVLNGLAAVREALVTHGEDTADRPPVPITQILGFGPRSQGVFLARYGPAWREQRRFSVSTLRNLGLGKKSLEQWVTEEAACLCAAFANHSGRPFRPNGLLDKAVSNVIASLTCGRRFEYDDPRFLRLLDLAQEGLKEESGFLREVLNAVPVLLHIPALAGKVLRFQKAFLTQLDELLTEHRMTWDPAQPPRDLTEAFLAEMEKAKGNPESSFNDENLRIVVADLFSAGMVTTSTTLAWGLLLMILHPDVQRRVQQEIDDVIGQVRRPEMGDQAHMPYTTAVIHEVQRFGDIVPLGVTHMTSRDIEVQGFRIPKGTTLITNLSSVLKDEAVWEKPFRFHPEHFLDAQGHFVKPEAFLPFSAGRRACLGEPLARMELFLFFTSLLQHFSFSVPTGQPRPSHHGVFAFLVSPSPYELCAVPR
# Outline: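 P450-Glo luminescent screen: recombinant CYP2D6 enzyme–proluciferin substrate mix preincubated with compound 10 min at room temperature, then NADPH regeneration added for 1 h at room temperature. Detection reagent added for 20 min; luciferin light read as relative luminescence units.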
# [7] = biological target: Cytochrome P450 2C9 (Homo sapiens) (UniProt P11712); test: Cytochrome P450 family 2 subfamily C member 9 (CYP2C9) small molecule antagonists: luciferase biochemical (cell-free) qHTS assay (AID 1645842; active = well fitted curve in the direction sought with a large enough effect in the repeat runs; an effect the other way counts as inactive or inconclusive; note: nearly all actives have a fitted effect of over 55% in size; note: potency is the fitted concentration of half-maximal effect); details: P450-Glo CYP2C9 enzyme assay, luciferin luminescence; series mostly up to 57.4 µM
# Sequence of Cytochrome P450 2C9 (Homo sapiens) (P11712 whole entry, looked up): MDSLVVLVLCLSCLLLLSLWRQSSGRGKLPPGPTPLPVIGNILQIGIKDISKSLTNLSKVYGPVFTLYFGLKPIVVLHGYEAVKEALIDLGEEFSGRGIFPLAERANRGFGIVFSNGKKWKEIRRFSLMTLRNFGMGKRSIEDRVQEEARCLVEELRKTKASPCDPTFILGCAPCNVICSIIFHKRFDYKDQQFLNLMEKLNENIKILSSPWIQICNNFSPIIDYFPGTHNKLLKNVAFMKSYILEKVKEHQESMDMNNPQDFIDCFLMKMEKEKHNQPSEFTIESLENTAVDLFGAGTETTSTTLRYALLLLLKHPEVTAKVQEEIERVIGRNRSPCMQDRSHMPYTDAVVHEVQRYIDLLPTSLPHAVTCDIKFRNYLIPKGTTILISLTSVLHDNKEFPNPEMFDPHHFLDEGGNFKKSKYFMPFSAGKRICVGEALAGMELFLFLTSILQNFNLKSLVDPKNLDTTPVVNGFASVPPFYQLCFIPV
# Outline: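 Luminescence, after 20 min with luciferin detection reagent, reflected CYP2C9 turnover during a 1 h NADPH-driven reaction at 37C. Enzyme-substrate mix contained 0.4% bovine serum albumin and was preincubated with compound 10 min at room temperature.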
# [8] = biological target: Catechol O-methyltransferase (Homo sapiens) (UniProt P21964); test: Confirmatory Screen for Target Class Profiling of Small Molecule Inhibitors of Methyltransferases (AID 1745852; calls by dose curve; note: potency is the fitted concentration of half-maximal effect); details: MTase-Glo luminescence, SAH detection, recombinant enzyme, stronger effect = lower value; measured here: COMT max response unless noted
# Sequence of Catechol O-methyltransferase (Homo sapiens) (P21964 whole entry, looked up): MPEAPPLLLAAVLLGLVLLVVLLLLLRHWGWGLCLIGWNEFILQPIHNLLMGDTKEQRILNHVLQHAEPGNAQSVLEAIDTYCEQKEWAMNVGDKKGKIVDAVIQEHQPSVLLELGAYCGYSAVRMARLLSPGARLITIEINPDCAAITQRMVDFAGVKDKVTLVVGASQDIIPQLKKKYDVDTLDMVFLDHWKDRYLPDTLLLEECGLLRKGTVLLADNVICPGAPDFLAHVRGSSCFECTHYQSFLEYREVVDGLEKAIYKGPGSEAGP
# [9] = biological target: Guanidinoacetate N-methyltransferase (Homo sapiens) (UniProt Q14353); test: as above; details: MTase-Glo luminescence, SAH detection, recombinant enzyme; activity change, negative = inhibition: at 57.3 µM (top of the series)
# [10] = biological target: Nicotinamide N-methyltransferase (Homo sapiens) (UniProt P40261); test: as above; details: MTase-Glo luminescence, SAH detection, recombinant enzyme, stronger effect = lower value; measured here: NNMT max response unless noted
# Sequence of Nicotinamide N-methyltransferase (Homo sapiens) (P40261 whole entry, looked up): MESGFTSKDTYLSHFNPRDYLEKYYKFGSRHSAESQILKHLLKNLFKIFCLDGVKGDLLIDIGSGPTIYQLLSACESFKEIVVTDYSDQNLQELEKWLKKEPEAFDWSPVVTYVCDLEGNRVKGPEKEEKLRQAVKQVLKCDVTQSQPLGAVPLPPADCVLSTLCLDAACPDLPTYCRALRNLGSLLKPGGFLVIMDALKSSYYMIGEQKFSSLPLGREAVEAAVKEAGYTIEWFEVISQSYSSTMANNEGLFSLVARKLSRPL
# [11] = biological target: Phenylethanolamine N-methyltransferase (Homo sapiens) (UniProt P11086); test: as above; details: MTase-Glo luminescence, SAH detection, recombinant enzyme, stronger effect = lower value; measured here: PNMT max response unless noted
# Sequence of Phenylethanolamine N-methyltransferase (Homo sapiens) (P11086 whole entry, looked up): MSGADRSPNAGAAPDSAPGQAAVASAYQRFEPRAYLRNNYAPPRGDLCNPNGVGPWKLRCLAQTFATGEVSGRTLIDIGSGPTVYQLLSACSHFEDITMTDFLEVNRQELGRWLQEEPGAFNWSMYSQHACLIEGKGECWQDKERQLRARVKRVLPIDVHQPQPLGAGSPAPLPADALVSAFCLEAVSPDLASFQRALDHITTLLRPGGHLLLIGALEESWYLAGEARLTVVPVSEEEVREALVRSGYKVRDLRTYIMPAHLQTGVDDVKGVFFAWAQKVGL
# Papain (Carica papaya) = Papain (Carica papaya) (UniProt P00784); test: Primary qHTS assay for inhibitors of the protease papain (AID 1645873); details: papain Z-FR-AMC cleavage, AMC fluorescence; series mostly up to 49.8 µM;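 note: papain turnover of Z-FR-AMC read as the AMC fluorescence gain over 10 min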; note: potency is the fitted concentration of half-maximal effect
# Sequence of Papain (Carica papaya) (P00784 whole entry, looked up): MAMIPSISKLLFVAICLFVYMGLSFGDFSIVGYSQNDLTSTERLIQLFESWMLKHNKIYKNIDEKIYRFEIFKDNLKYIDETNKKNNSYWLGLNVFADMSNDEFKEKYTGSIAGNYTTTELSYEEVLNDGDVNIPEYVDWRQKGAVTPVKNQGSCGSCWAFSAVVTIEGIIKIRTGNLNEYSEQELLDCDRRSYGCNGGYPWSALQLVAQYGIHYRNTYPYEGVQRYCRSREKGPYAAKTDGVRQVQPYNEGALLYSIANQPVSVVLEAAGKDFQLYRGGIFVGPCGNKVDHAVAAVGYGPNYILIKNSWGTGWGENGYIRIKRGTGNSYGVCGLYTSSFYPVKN
structure (smiles),measurement,setting,value
Cc1ccc(C)c(OCCCC(C)(C)C(=O)O)c1,Potency,[1],inactive
same,Potency,[2],inactive
same,outcome,[3],inactive
same,Potency,[4],inactive
same,Potency,[5],inactive
COc1cc2c(N3CCN(C(=O)Nc4ccc(OC(C)C)cc4)CC3)ncnc2cc1OCCCN1CCCCC1,Potency,[1],inactive
same,Potency,[2],inactive
same,Potency,[6],12.3 µM (active)
same,Potency,[7],inactive
same,Potency,[4],18.8 µM (active) and 25.8 µM (active) and 16.6 µM (active)
same,Potency,[5],13.3 µM (active) and 23 µM (active) and 16.6 µM (active)
CC[C@]1(O)C[C@H]2CN(CCc3c([nH]c4ccccc34)[C@@](C(=O)OC)(c3cc4c(cc3OC)N(C=O)[C@H]3[C@@](O)(C(=O)OC)[C@H](OC(C)=O)[C@]5(CC)C=CCN6CC[C@]43[C@@H]65)C2)C1,Potency,[1],inactive
same,Potency,[2],inactive
same,Potency,[7],inactive
same,Potency,[4],7.5 nM (active) and 59 nM (active)
same,Potency,[5],6.7 nM (active) and 29.5 nM (active)
CC(C)C[C@H](NC(=O)[C@H](Cc1ccccc1)NC(=O)c1cnccn1)B(O)O,Potency,[1],inactive
same,Potency,[2],inactive
same,Potency,[6],inactive
same,Potency,[7],inactive
same,Potency,[4],3.8 nM (active) and 5.2 nM (active) and 26.3 nM (active)
same,Potency,[5],3.8 nM (active) and 6.5 nM (active) and 18.6 nM (active)
N[C@@H](Cc1cc(I)c(Oc2cc(I)c(O)c(I)c2)c(I)c1)C(=O)O,Potency,[1],inactive and 749 nM (active)
same,Potency,[2],inactive
same,Potency,[6],inactive
same,Potency,[4],inactive
same,Potency,[5],inactive
same,activity,[8],-6.89%
same,"activity change, negative = inhibition",[9],-4.64%
same,activity,[10],-9.69%
same,activity,[11],-6.64%
NS(=O)(=O)c1cc(C(=O)O)c(NCc2ccco2)cc1Cl,Potency,[1],inactive
same,Potency,[2],inactive
same,Potency,[4],inactive
same,Potency,[5],inactive
Oc1ccc(OCc2ccccc2)cc1,Potency,[1],inactive
same,Potency,[2],inactive
same,Potency,[6],15.5 µM (active)
same,Potency,[4],inactive and 2.63 µM (active)
same,Potency,[5],inactive and 4.68 µM (active)
Nc1cc(C(Cl)=C(Cl)Cl)c(S(N)(=O)=O)cc1S(N)(=O)=O,Potency,[1],inactive
same,Potency,[2],inactive
same,Potency,[4],inactive
same,Potency,[5],inactive
N=C(N=C(N)N)N1CCOCC1,Potency,[1],inactive
same,Potency,[2],inactive
same,Potency,[6],inactive
same,Potency,[7],inactive
same,Potency,[4],inactive
same,Potency,[5],inactive
Cc1cc2cc3c(C)cc(=O)oc3c(C)c2o1,Potency,[1],inactive
same,Potency,[2],inactive
same,Potency,[7],inactive
same,Potency,[4],inactive
same,Potency,[5],inactive
Nc1ccc(S(N)(=O)=O)cc1,Potency,[1],inactive
same,Potency,[2],inactive
same,Potency,[4],inactive
same,Potency,[5],inactive
CC(C)[C@H](N)C(=O)OCCOCn1cnc2c(=O)[nH]c(N)nc21,Potency,[1],inactive
same,Potency,[2],inactive
same,Potency,[7],inactive
same,Potency,[4],inactive
same,Potency,[5],inactive
CNC[C@H](O)c1ccc(O)c(O)c1,Potency,[1],inactive
same,Potency,[2],inactive
same,Potency,[7],inactive
same,Potency,Papain (Carica papaya),inactive
same,Potency,[4],inactive
same,Potency,[5],inactive
COc1cc2nc(N3CCN(C(=O)C4CCCO4)CC3)nc(N)c2cc1OC (stereo unspecified),Potency,[1],inactive
same,Potency,[2],inactive
same,Potency,[7],inactive
same,Potency,[4],11.9 µM (active)
CN(C)[C@@H](CCOc1cccc2ccccc12)c1ccccc1,Potency,[1],inactive
same,Potency,[7],15.5 µM (active) and 21.3 µM (active)
same,Potency,[5],23.7 µM (active)
CCN(CCO)CCCC(C)Nc1ccnc2cc(Cl)ccc12 (stereo unspecified),Potency,[1],inactive
same,"% pathology change, negative = correction",[2],-8.74% [at 4.63 µM] (inactive)
same,"activity change, negative = viability loss",[4],1.42% [at 4.96 µM] (inactive) and 7.11% [at 4.96 µM] (inactive)
same,outcome,[5],inactive [at 4.96 µM]
COC1=C(OC)C(=O)C(CCCCCCCCCCO)=C(C)C1=O,Potency,[1],inactive
same,Potency,[6],3.89 µM (active)
same,Potency,[7],7.76 µM (active)
same,Potency,[4],11.9 µM (active) and 18.6 µM (active)
same,Potency,[5],9.44 µM (active) and 18.6 µM (active)
NC(=NCc1ccccc1)NC(=O)c1nc(Cl)c(N)nc1N,Potency,[1],inactive
same,Potency,[6],5.35 µM (active)
same,Potency,[7],inactive
same,Potency,Papain (Carica papaya),31.6 µM (active)
same,Potency,[4],13.2 µM (active)
same,Potency,[5],13.2 µM (active)
CC(=O)NC[C@H]1CN(c2ccc(N3CCOCC3)c(F)c2)C(=O)O1,Potency,[1],inactive
same,Potency,[6],inactive
same,outcome,[3],inactive
same,Potency,Papain (Carica papaya),inactive
same,Potency,[4],inactive
same,Potency,[5],inactive
Cc1ccc(C(=O)c2cc(O)c(O)c([N+](=O)[O-])c2)cc1,Potency,[1],inactive
same,Potency,[6],inactive
same,Potency,[7],5.49 µM (active)
Cc1nc(-c2ccc(OCC(C)C)c(C#N)c2)sc1C(=O)O,Potency,[1],inactive
same,Potency,[6],inactive
same,Potency,[4],inactive
same,Potency,[5],inactive
Cc1cc(=O)c2c(O)c3c(O)cc(=O)c4c3c3c(cc(O)c1c23)C(C)(C)C=4O,Potency,[1],inactive
same,outcome,[3],inactive
same,Potency,[7],inactive
same,Potency,[4],inactive
C=C(c1ccc(C(=O)O)cc1)c1cc2c(cc1C)C(C)(C)CCC2(C)C,Potency,[1],inactive
same,Potency,[6],inactive
same,Potency,[4],inactive
same,Potency,[5],inactive
CC1=C(C)C(=O)C(C(CCCCCC(=O)O)c2ccccc2)=C(C)C1=O (stereo unspecified),Potency,[1],inactive
same,Potency,[6],11 µM (active)
same,Potency,[7],17.4 µM (active)
same,Potency,[4],inactive
same,Potency,[5],inactive
Cc1cc2c(s1)Nc1ccccc1N=C2N1CCN(C)CC1,Potency,[1],inactive
same,Potency,[7],inactive
same,Potency,[5],23.5 µM (active)
Cc1cccc(CN2CCN(C(c3ccccc3)c3ccc(Cl)cc3)CC2)c1 (stereo unspecified),Potency,[1],inactive
same,Potency,[7],11 µM (active)
same,Potency,[4],inactive
Cc1nc(Nc2ncc(C(=O)Nc3c(C)cccc3Cl)s2)cc(N2CCN(CCO)CC2)n1,Potency,[1],inactive
same,Potency,[7],inactive
same,Potency,[4],0.7 nM (active) and 12.9 nM (active) and 20.9 nM (active)
same,activity,[8],-54.8%
same,Potency,[9],30.4 µM (active)
same,activity,[10],-33%
same,activity,[11],-52.6%
